Marburg entry – inhibitors of Marburg virus binding or entry into cells; Marburg virus pseudotype entry/binding inhibition, cell-based; Potency, µM (series often up to 49.2 µM), hits mostly inhibitors; 6.5% of 18,000 active; AID 720532
Lassa entry – blocks Lassa virus binding or cell entry. 4.1% of 18,000 active. Potency, µM (titrated, usually from 49.2 µM), actives largely listed as inhibitors. Lassa virus pseudotyped entry inhibition, cell-based qHTS. AID 720533
Of the large screens only hits and unclear results are named; the others gave an inactive call; ! = not confirmed by another sample. Hits are enriched below; roughly 7.1% of the tested compounds scored in any of these assays. The call rests on the fitted dose curve; tested in HEK293 cells.

CN(C)Cc1nc(-c2cn(C)c3ccccc23)no1	Marburg entry inconclusive
O=C(NOC[C@H](O)CO)c1ccc(F)c(F)c1Nc1ccc(I)cc1F	none
COC(=O)c1ccc(CN2C[C@H](Sc3ccccn3)C[C@H]2C(=O)N(C)C)cc1	Lassa entry inconclusive
CCCCC1=CC2=C(OC(C)=O)C(=O)C(C)(OC(=O)c3ccco3)C(=O)C2=CO1 (centres undefined)	none
CCOC(=O)CN1C(=O)[C@@]2(CC(C)=CC[C@@H](COc3ccccc3)O2)c2c(Br)cccc21	none
CN1[C@@H](CC(=O)c2ccccc2)CCC[C@@H]1C[C@@H](O)c1ccccc1	Marburg entry inconclusive
COc1ccc(-c2oc3cc(OC)c(OC(C)=O)c(OC)c3c(=O)c2OC)cc1OC(C)=O	Lassa entry 0.32µM
COc1ccccc1N1CCN(CCCCNC(=O)c2ccc3ccccc3c2)CC1	none
CCCCC/C=C\C[C@@H](O)/C=C/C=C\C/C=C\CCCC(=O)O	none
O=c1oc2cc(O)ccc2s1	none
CCN(CC)CCNc1ccc(CO)c2sc3ccccc3c(=O)c12	Marburg entry 11.2µM
CCCCCCCC[N+](C)(C)CCCCCCCC	Marburg entry 16µM, Lassa entry inconclusive
COc1ccc(-c2nc3cc(C)ccc3cc2CN(C(=O)c2cccs2)C2CC2)cc1OC	Lassa entry inconclusive
CN1Cc2ccccc2[C@@H]2c3cccc4[nH]cc(c34)C[C@H]21	Marburg entry 8.91µM, Lassa entry 10µM
CC(C)C[C@H](NC(=O)[C@H](CC(C)C)NC(=O)[C@H](Cc1ccccc1)NC(=O)[C@@H](N)CO)C(=O)N[C@@H](CCCN=C(N)N)C(=O)N[C@@H](CC(N)=O)C(=O)O	none
CCCCC(C=O)NC(=O)C(CC(C)C)NC(=O)OCc1ccccc1 (centres undefined)	Marburg entry inconclusive
OCCN1CCN(Cc2ccc3c(c2)CN(Cc2cccc4ncccc24)CCO3)CC1	none
NC1(C(=O)O)CCCC1	none
C=CCOC(=O)C(C(C)=O)[C@@H](NC(=O)OC)c1cccc(F)c1 (some centres undefined)	none
CC(=O)O.CC(=O)O.[Cd]	Marburg entry 2.8µM, Lassa entry 7.9µM
CCC1OC(=O)C(C)[C@@H](O[C@H]2C[C@@](C)(OC)C(O)C(C)O2)C(C)[C@@H](O[C@@H]2OC(C)CC(N(C)C)C2O)[C@@](C)(O)CC(C)C2NC(COCCOC)O[C@H](C2C)[C@@]1(C)O (some centres undefined)	none
CCCCOC(=O)c1ccc(N)cc1	Lassa entry inconclusive
COC(=O)[C@H]1[C@H](CCc2ccccc2)NC(=O)N(Cc2ccccc2)[C@H]1C	none (no result: Lassa entry)
NC(=O)O	none
COC(=O)Nc1nc2ccc(Oc3ccc(NC(=O)Nc4cc(C(F)(F)F)ccc4F)cc3)cc2s1	Marburg entry inconclusive
CC1OC(O[C@@H]2C(O)CC(O[C@@H]3C(O)C[C@@H](OC4CC[C@]5(C)[C@H](CC[C@H]6[C@@H]5CC[C@]5(C)C(C7=CC(=O)OC7)C(O)C[C@@]65O)C4)OC3C)OC2C)CC(O)C1O (some centres undefined)	Marburg entry 0.63µM, Lassa entry 5µM
C=CCCC1CN(Cc2ccc(OC)cc2)S(=O)(=O)c2c(Oc3ccc(OC)cc3)cccc2O1 (centres undefined)	none
Cc1nc(-c2ccccc2)n2nc(NCCCN3CCOCC3)ncc12	none (no result: Lassa entry)
Cc1ccc(CN2CC(N3CCN(C4CCN(C)CC4)CC3)CS2(=O)=O)cc1 (centres undefined)	none
CN1[C@@H]2CC[C@H]1CC(OC(c1ccccc1)c1ccccc1)C2 (some centres undefined)	Marburg entry 13µM, Lassa entry 14µM
COc1ccc(Nc2nccc(NCCO)n2)cc1	none
CCCCC1=CC2=CC(=O)C(C)(O)C(=O)C2=CO1 (centres undefined)	none
CCN(CC)CCOC(=O)C(C)(c1ccccc1)c1ccccc1	Marburg entry 28µM, Lassa entry inconclusive
CCc1cn([C@H]2C[C@H](O)[C@@H](CO)O2)c(=O)[nH]c1=O	none
CS(=O)(=O)Nc1ccc(F)cc1	none
NS(=O)(=O)c1cccc2c1c([N+](=O)[O-])cc1[nH]c(=O)c(=O)[nH]c12	none
Cc1ccc(CN2CCC(C3(c4ccccn4)NC(=O)N(CC4CCCO4)C3=O)CC2)cc1C (centres undefined)	Marburg entry inconclusive
CN1[C@@H](C[C@@H](O)c2ccccc2)CCC[C@@H]1C[C@H](O)c1ccccc1	Marburg entry inconclusive
COCOCCn1cc(CN2CCS(=O)(=O)N(Cc3ccc(-c4ccc(OC)c(OC)c4)cc3)C(CC(C)C)C2=O)nn1 (centres undefined)	none
CC[C@@H]1OC(=O)[C@H](C)[C@H](O[C@@H]2C[C@](C)(OC)[C@H](O)[C@H](C)O2)[C@H](C)[C@H](O[C@@H]2O[C@@H](C)C[C@@H](N(C)C)[C@@H]2O)[C@](C)(O)C[C@H](C)C(=O)[C@H](C)[C@H](O)[C@]1(C)O	none
CCCCC(CC)CN1CN(CC(CC)CCCC)CC(C)(N)C1 (centres undefined)	none
CC[C@@H](C(=O)[C@@H](C)[C@@H](O)[C@H](C)CCc1ccc(C)c(O)c1C(=O)O)C1O[C@](CC)(C2CC[C@](O)(CC)[C@H](C)O2)C[C@@H]1C (some centres undefined)	Marburg entry inconclusive, Lassa entry 7.1µM
CCC1OC(=O)C(C)[C@@H](O[C@H]2C[C@@](C)(OC)C(O)C(C)O2)C(C)[C@@H](O[C@@H]2OC(C)CC(N(C)C)C2O)[C@@](C)(O)CC(C)CN(C)C(C)C(O)[C@]1(C)O (some centres undefined)	Marburg entry 0.63µM, Lassa entry inconclusive
NC(=O)c1sc(-n2cnc3ccccc32)cc1OCc1ccccc1Br	Marburg entry 16µM (no result: Lassa entry)
CC1O[C@@H](O[C@@H]2C(O)C[C@H](O[C@@H]3C(O)C[C@@H](OC4CC[C@@]5(C)C6CC(O)[C@@]7(C)C(C8=CC(=O)OC8)CC[C@@]7(O)C6CC[C@@H]5C4)OC3C)OC2C)CC(O)[C@H]1O (some centres undefined)	Marburg entry 0.56µM, Lassa entry 1µM
C=CC1=C2C=C(C3CC3)N(CCOC)C=C2C(=O)C(C)(OC(=O)c2ccco2)C1=O (centres undefined)	none
CCC(=O)O[C@H]1[C@H](O[C@@H]2[C@@H](C)[C@H](O[C@H]3C[C@@](C)(OC)[C@@H](O)[C@H](C)O3)[C@@H](C)C(=O)O[C@H](CC)[C@@](C)(O)[C@H](O)[C@@H](C)C(=O)[C@H](C)C[C@@]2(C)O)O[C@H](C)C[C@@H]1N(C)C	Marburg entry 10µM, Lassa entry 25.1µM
CN(C)Cc1c[nH]c2ccccc12	none
CCOC(=O)C1CCCCN1C(=O)c1ccc(-n2cc(NC(=O)c3cccnc3)cn2)cc1 (centres undefined)	none
COc1cc(=O)n2c(c1C(=O)N(C)Cc1nonc1C)CCN(CC1CC=CCC1)CC2 (centres undefined)	none
CC(C)Nc1ccc(Nc2ccccc2)cc1	Marburg entry 28µM, Lassa entry inconclusive
CCCCN(CC)CCOc1cccc2ccccc12	Marburg entry 10µM, Lassa entry inconclusive
COc1ccccc1N1CCN(c2nc(CNC(=O)C3CC34CCCC4)nc3ccccc23)CC1 (centres undefined)	Marburg entry inconclusive, Lassa entry 32µM
CC1(C)CCC2=C(O1)c1ccccc1C(=O)C2=O	Marburg entry 11.2µM, Lassa entry 7.08µM
O=C(Oc1ccccc1)c1ccccc1O	none
CCCCCCCCCCCCCCCCCC[N+](C)(C)CCC[Si](OC)(OC)OC	none
CCC(Oc1ccc(Cl)cc1)C(=O)OC1CC2CCC(C1)N2C (centres undefined)	Marburg entry 6.31µM, Lassa entry inconclusive
COc1ccccc1CNS(=O)(=O)c1ccc(F)cc1Br	none
